Experimental data from PubChem BioAssay (NCATS).
Records with an inconclusive call do not appear. Entries that show only a call come without a potency. Calls of active or inactive are those of the source. Unless noted, calls come from the whole dose curve; as a rule, active = well fitted inhibition curve with a large enough effect; inconclusive = small, poorly fitted or top-dose-only effect; inactive = flat fitted curve, though single readings scatter. *1 amine or outer side, *2 acyl side, *3 side chain or, on linkers, in order; H or OH if unused. Bridge positions count the residues as written; N and C are the ends. Where a SMILES comes first, the peptide text is derived from it. Square brackets hold non-standard residues; d marks the D form. Bridges are numbered along the chain shown (N, C = ends). Peptide text beside a SMILES is read from it. [ ]: non-standard residue; d: D form. The star is where a group is joined. * marks the point of attachment. X11 = NC1=N[C@@H](O)C[C@H]([C@H](N[*:1])C(=O)[*:2])N1; ΔAla(Z-3-ureido) = NC(=O)N/C=C(\N)C(=O)O; Octanoyl(6-Me) = CCC(C)CCCCC(=O)*; β3hOrn = NCCC[C@H](N)CC(=O)*; Dab = NCC[CH](N)C(=O)O; Dap = NC[C@H](N)C(=O)O

How the values were obtained:
[1] = target: Glutathione peroxidase 1 (Homo sapiens) (UniProt P07203); test: Primary qHTS Assay for Inhibitors of Recombinant Selenoprotein Glutathione Peroxidase 1 (GPX1) (AID 1845191); note: nearly all actives have a fitted effect of over 65% in size; note: potency is the fitted concentration of half-maximal effect
Outline: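 10 nM GPX1 + cpd, 30 min RT; start w/ 1 mM GSH, 0.5 mM cumene hydroperoxide, 0.5 mM NADPH, 100 nM GR, 0.01% BSA; buffer 50 mM Tris-HCl pH 7.5, 2 mM EDTA, 150 mM NaCl; Fl 340/450, 0 & 15 min.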

[2] = target: Phospholipid hydroperoxide glutathione peroxidase GPX4 (Homo sapiens) (UniProt P36969); test: Primary qHTS Assay for Inhibitors of Recombinant Selenoprotein Glutathione Peroxidase 4 (GPX4) (AID 1845192); note: nearly all actives have a fitted effect of over 65% in size; note: potency is the fitted concentration of half-maximal effect
Outline: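 NADPH consumption, followed by fluorescence at 340/450 nm between 0 and 15 min, reports GPX4 activity via coupled glutathione reductase (100 nM). Enzyme 200 nM was pre-exposed to compound 30 min; 0.5 mM cumene hydroperoxide and 1 mM GSH served as substrates.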

[3] = qHTS drug screen for cell cycle checkpoint inhibitors in PARPi-resistant BRCA-mutant ovarian cancer cell lines. (AID 1963452; calls by dose curve); details: PEO1/OlaR viability, CellTiter-Glo luminescence, 96 h, stronger effect = lower value
Outline: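 PEO1, PEO4 and PEO1/OlaR ovarian cancer cells, 600 per well, exposed 96 h at 37C to a dilution series. Viability read by CellTiter-Glo luminescence, normalized to DMSO and empty wells; activity summarized as Z-AUC.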

[4] = target: Luciferin 4-monooxygenase (Photinus pyralis) (UniProt P08659); test: Biochemical firefly luciferase enzyme assay for NPC (AID 624030);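 note: purified P. pyralis luciferase at 10 nM with luciferin and ATP substrate; nearly all actives have a fitted effect of over 70% in size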
Outline: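 Direct inhibition of firefly luciferase enzyme (10 nM final, 50 mM Tris Acetate) assessed by luminescence within 5 minutes. Percent activity scaled between DMSO and PTC124 positive control, with concentration-effect curves classified by fit quality and response.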

[5] = qHTS profiling for inhibitors of Plasmodium falciparum proliferation (AID 504749); note: nearly all actives have a fitted effect of over 60% in size; details: P. falciparum in erythrocytes, SYBR Green DNA, 72 h; at 28.7 µM (top of the series); parasite line B
Outline: (§1)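 Infected RBCs, 0.3% parasitemia/2.5% Hct final; cpd 72 h, 37 C, 5% CO2; lysis buffer with saponin/triton/SYBR Green I, o/n RT dark; FI 485/535; norm. to artemisinin (0.29 uM) and DMSO.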

AS120 = test: as above; details: P. falciparum in erythrocytes, SYBR Green DNA, 72 h; series mostly up to 28.7 µM
Outline: as §1

ATS189 = test: as above; details: P. falciparum in erythrocytes, SYBR Green DNA, 72 h; series mostly up to 28.7 µM
Outline: as §1

CP192 = test: as above; details: P. falciparum in erythrocytes, SYBR Green DNA, 72 h; series mostly up to 28.7 µM
Outline: as §1

CP194 = test: as above; details: P. falciparum in erythrocytes, SYBR Green DNA, 72 h; series mostly up to 28.7 µM
Outline: as §1

CP247 = test: as above; details: P. falciparum in erythrocytes, SYBR Green DNA, 72 h; series mostly up to 28.7 µM
Outline: as §1

CP262 = test: as above; details: P. falciparum in erythrocytes, SYBR Green DNA, 72 h; series mostly up to 28.7 µM
Outline: as §1

CP269 = test: as above; details: P. falciparum in erythrocytes, SYBR Green DNA, 72 h; series mostly up to 28.7 µM
Outline: as §1

CP291 = test: as above; details: P. falciparum in erythrocytes, SYBR Green DNA, 72 h; series mostly up to 28.7 µM
Outline: as §1

CP297 = test: as above; details: P. falciparum in erythrocytes, SYBR Green DNA, 72 h; series mostly up to 28.7 µM
Outline: as §1

CP315 = test: as above; details: P. falciparum in erythrocytes, SYBR Green DNA, 72 h; series mostly up to 28.7 µM
Outline: as §1

CP329 = test: as above; details: P. falciparum in erythrocytes, SYBR Green DNA, 72 h; series mostly up to 28.7 µM
Outline: as §1

CP335 = test: as above; details: P. falciparum in erythrocytes, SYBR Green DNA, 72 h; series mostly up to 28.7 µM
Outline: as §1

DIV17 = test: as above; details: P. falciparum in erythrocytes, SYBR Green DNA, 72 h; series mostly up to 28.7 µM
Outline: as §1

GB4 = test: as above; details: P. falciparum in erythrocytes, SYBR Green DNA, 72 h; series mostly up to 28.7 µM
Outline: as §1

HB3 = test: as above; details: P. falciparum in erythrocytes, SYBR Green DNA, 72 h; series mostly up to 28.7 µM
Outline: as §1

[6] = measured here: PEO1 parental Z-AUC

Glutathione peroxidase 1 (Homo sapiens), sequence (P07203 whole entry, looked up): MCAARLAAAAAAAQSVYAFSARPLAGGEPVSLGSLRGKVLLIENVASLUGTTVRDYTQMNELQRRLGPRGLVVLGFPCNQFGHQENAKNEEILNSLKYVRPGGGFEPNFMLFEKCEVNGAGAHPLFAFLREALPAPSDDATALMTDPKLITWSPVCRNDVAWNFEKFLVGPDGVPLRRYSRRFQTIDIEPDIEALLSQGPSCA
Phospholipid hydroperoxide glutathione peroxidase GPX4 (Homo sapiens), sequence (P36969 whole entry, looked up): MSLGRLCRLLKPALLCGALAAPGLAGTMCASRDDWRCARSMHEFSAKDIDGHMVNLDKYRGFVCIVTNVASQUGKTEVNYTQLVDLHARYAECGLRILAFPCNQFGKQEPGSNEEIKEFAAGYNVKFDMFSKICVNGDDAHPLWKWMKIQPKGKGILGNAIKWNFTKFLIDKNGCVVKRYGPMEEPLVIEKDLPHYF
Luciferin 4-monooxygenase (Photinus pyralis), sequence (P08659 whole entry, looked up): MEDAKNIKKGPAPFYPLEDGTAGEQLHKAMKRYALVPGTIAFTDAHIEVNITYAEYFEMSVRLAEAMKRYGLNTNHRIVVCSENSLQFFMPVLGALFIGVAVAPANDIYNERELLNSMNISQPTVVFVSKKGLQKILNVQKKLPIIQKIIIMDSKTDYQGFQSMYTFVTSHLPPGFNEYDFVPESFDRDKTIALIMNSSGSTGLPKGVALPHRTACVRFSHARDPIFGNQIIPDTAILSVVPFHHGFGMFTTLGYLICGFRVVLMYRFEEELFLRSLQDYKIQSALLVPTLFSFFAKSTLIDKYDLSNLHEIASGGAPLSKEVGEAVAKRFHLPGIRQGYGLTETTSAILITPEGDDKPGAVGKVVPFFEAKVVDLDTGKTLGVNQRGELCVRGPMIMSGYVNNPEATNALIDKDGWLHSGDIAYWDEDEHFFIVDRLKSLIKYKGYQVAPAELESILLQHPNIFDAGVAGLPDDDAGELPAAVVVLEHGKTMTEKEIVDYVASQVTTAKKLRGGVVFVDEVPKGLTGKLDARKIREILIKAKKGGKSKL

NC(N)=NCCC[C@@H](N)C(=O)N[C@@H](CCCN=C(N)N)C(=O)N1CCC[C@H]1C(=O)N1C[C@H](O)C[C@H]1C(=O)NCC(=O)N[C@@H](Cc1cccs1)C(=O)N[C@@H](CO)C(=O)N1Cc2ccccc2C[C@@H]1C(=O)N1[C@H](C(=O)N[C@@H](CCCN=C(N)N)C(=O)O)C[C@@H]2CCCC[C@@H]21
Potency [1]: inactive | Potency [2]: inactive

C/C(O)=C(\C#N)C(=O)Nc1ccc(C(F)(F)F)cc1
Potency [1]: inactive | Potency [2]: inactive | Z-AUC [3]: -1.06 (inactive) | Z-AUC [3, 6]: 0.703 | Z-AUC ([3]; measured here: PEO4 Z-AUC): -0.074

CCCN1C[C@@H](NS(=O)(=O)N(CC)CC)C[C@@H]2Cc3c(O)cccc3C[C@H]21
Potency [1]: inactive | Potency [2]: inactive

CCCCCCO[C@@H](C)c1cccc(-c2csc(NC(=O)c3cc(Cl)c(/C=C(\C)C(=O)O)c(Cl)c3)n2)c1OC
Potency [1]: inactive | Potency [2]: 2.51 µM (active)

NCCC[C@H](N)CC(=O)N[C@H]1CNC(=O)[C@H]([C@H]2C[C@H](O)N=C(N)N2)NC(=O)/C(=C/NC(N)=O)NC(=O)[C@H](CO)NC(=O)[C@H](CO)NC1=O (β3hOrn-[Dap]SS[ΔAla(Z-3-ureido)][X11]; lactam 1-C)
Potency [1]: inactive | Potency [2]: inactive

O=S(=O)(O)c1ccccc1
Potency [1]: inactive | Potency [2]: inactive

C[C@H](Cc1cc2c(c(C(N)=O)c1)N(CCCO)CC2)NCCOc1ccccc1OCC(F)(F)F
Potency [1]: inactive | Potency [2]: inactive

CCC(CC)[C@H](NC(C)=O)[C@@H]1[C@H](O)[C@@H](C(=O)O)C[C@H]1N=C(N)N
activity, negative = inhibition [1]: -7.9% [at 0.4 µM] (inactive) | activity change, negative = inhibition [2]: -9.13% [at 0.409 µM] (inactive)

O=C(O)c1ccccc1C(c1ccc(O)cc1)c1ccc(O)cc1
Potency [1]: inactive | Potency [2]: inactive

Cc1c(OCC(F)(F)F)ccnc1C[S@@](=O)c1nc2ccccc2[nH]1
Potency [1]: 10.1 µM (active) | Potency [2]: 10 µM (active)

O[C@@H]([C@H](O)[C@@H](O)CBr)[C@@H](O)CBr
Potency [1]: inactive | Potency [2]: inactive

O=C1CCC(C(=O)O)N1 (stereo not drawn)
Potency [1]: inactive | Potency [2]: inactive

CC[C@@]1([C@@H]2O[C@@H]([C@H]3O[C@@](O)(CO)[C@H](C)C[C@@H]3C)C[C@@H]2C)CC[C@H]([C@]2(C)CCC3(C[C@H](O)[C@@H](C)[C@@H]([C@@H](C)[C@@H](OC)[C@H](C)C(=O)O)O3)O2)O1 (stereo partly drawn)
Potency [1]: inactive | Potency [2]: inactive | Z-AUC [3]: -0.884 (inactive) | Z-AUC [3, 6]: -0.753 | Z-AUC ([3]; measured here: PEO4 Z-AUC): -1.58

Cc1cc2nc3c(=O)[nH]c(=O)nc-3n(C[C@H](O)[C@H](O)[C@H](O)COP(=O)(O)OP(=O)(O)OC[C@H]3O[C@@H](n4cnc5c(N)ncnc54)[C@H](O)[C@H]3O)c2cc1C
Potency [1]: inactive | Potency [2]: inactive

CCC(C)CCCCC(=O)NC(CCN)C(=O)NC(C(=O)NC(CCN)C(=O)NC1CCNC(=O)C(C(C)O)NC(=O)C(CCN)NC(=O)C(CCN)NC(=O)C(CC(C)C)NC(=O)C(Cc2ccccc2)NC(=O)C(CCN)NC1=O)C(C)O (stereo not drawn) ({Octanoyl(6-Me)}-[Dab]T[Dab][Dab][Dab]FL[Dab][Dab]T; lactam 4-C; configuration not given here)
Potency [4]: inactive | Potency [1]: inactive | Potency [2]: inactive | activity, negative = inhibition [5]: 12% (inactive) | Potency (AS120): inactive | Potency (ATS189): inactive | Potency (CP192): inactive | Potency (CP194): inactive | Potency (CP247): inactive | Potency (CP262): inactive | Potency (CP269): inactive | Potency (CP291): inactive | Potency (CP297): inactive | Potency (CP315): inactive | Potency (CP329): inactive | Potency (CP335): inactive | Potency (DIV17): inactive | Potency (GB4): inactive | Potency (HB3): inactive
